Experimental data reported in the supplement of paper PMC9694430.

How the values were obtained:
Assay in all cases: thermal shift delta Tm vs DMSO control; higher = stronger stabilization (binding)
Settings in all cases: 12.5 µM; protein concentration 2 µM
[1] = system: LOC_OS01G01410-cb001
How it was run: (§1)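 Compounds dissolved in DMSO were added to purified rice kinase domain constructs, which had been expressed in E. coli, for differential scanning fluorimetry. Each well held 19.5 μl of 2 μM kinase in 100 mM potassium phosphate pH 7.5, 150 mM NaCl, 10% glycerol and 5 × SYPRO Orange. Fluorescence was followed from 25°C to 95°C at a rate of 0.05°C/s. Shifts in Boltzmann-fitted melting temperature are triplicate means relative to DMSO-only protein.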

[2] = system: LOC_OS01G02750-cb003
How it was run: as §1

[3] = system: LOC_OS01G10900-cb004
How it was run: as §1

[4] = system: LOC_OS01G13800-cb001
How it was run: as §1

[5] = system: LOC_OS01G14860-cb001
How it was run: as §1

[6] = system: LOC_OS01G21960-cb002
How it was run: as §1

[7] = system: LOC_OS01G39600-cb002
How it was run: as §1

[8] = system: LOC_OS01G48390-cb002
How it was run: as §1

[9] = system: LOC_OS01G51400-cb002
How it was run: as §1

[10] = system: T1, LOC_OS01G52050-cb004
T1 sequence (whole entry): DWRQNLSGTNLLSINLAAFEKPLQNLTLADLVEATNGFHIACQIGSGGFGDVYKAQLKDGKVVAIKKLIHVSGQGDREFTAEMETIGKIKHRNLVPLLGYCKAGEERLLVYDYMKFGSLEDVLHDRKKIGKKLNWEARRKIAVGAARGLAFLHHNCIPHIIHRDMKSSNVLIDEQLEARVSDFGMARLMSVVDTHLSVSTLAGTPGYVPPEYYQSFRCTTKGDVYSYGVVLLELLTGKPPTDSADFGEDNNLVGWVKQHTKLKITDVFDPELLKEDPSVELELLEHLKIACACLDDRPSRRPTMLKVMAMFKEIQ
How it was run: as §1

| SMILES | thermal shift delta Tm [1] [°C] | thermal shift delta Tm [2] [°C] | thermal shift delta Tm [3] [°C] | thermal shift delta Tm [4] [°C] | thermal shift delta Tm [5] [°C] | thermal shift delta Tm [6] [°C] | thermal shift delta Tm [7] [°C] | thermal shift delta Tm [8] [°C] | thermal shift delta Tm [9] [°C] | thermal shift delta Tm [10] [°C] |
| --- | --- | --- | --- | --- | --- | --- | --- | --- | --- | --- |
| C[C@H](NC(=O)c1c(N)nn2cccnc12)c1cc2cccc(C#Cc3cnn(C)c3)c2c(=O)n1-c1ccccc1 | -0.14 | 1.49 | -0.2 | 0 | 0.51 | 0.17 | 0.28 | 0.19 | 0.28 | 2.08 |
| CO[C@H]1C[C@@H]2CC[C@@H](C)[C@@](O)(O2)C(=O)C(=O)N2CCCC[C@H]2C(=O)O[C@H]([C@H](C)C[C@@H]2CC[C@@H](O)[C@H](OC)C2)CC(=O)[C@H](C)/C=C(\C)[C@@H](O)[C@@H](OC)C(=O)[C@H](C)C[C@H](C)/C=C/C=C/C=C/1C [Rapamycin (Sirolimus)] | 0.87 | 0.22 | -0.07 | -0.01 | 0.33 | 0.21 | 0.05 | 0.16 | 0.12 | -0.13 |
| COc1cc2ncnc(Oc3cccc(NC(=O)Nc4cc(C(C)(C)C(F)(F)F)on4)c3)c2cc1OC | 0.82 | 1.07 | 0.12 | 0.13 | 0.91 | 0.64 | 0.02 | 0.73 | 0.35 | 0.75 |
| NC1(c2ccc(-c3nc4ccn5c(=O)[nH]nc5c4cc3-c3ccccc3)cc2)CCC1 | 0.94 | -0.51 | 0.16 | 0.23 | 0.18 | -0.02 | 0.19 | 0.18 | -0.13 | 0.16 |
| CC(C)(C)c1ccc(S(=O)(=O)/C=C/C#N)cc1 | -0.73 | -1.97 | -1.97 | 0.14 | -0.21 | 1.29 | -0.46 | 0.36 | 0.18 | -3.59 |
| O=C(Cc1ccc(-c2ccc(OCCN3CCOCC3)cc2)cn1)NCc1ccccc1 | 0.29 | -0.23 | -0.03 | -0.06 | 0.06 | 0.58 | -1.02 | 0.31 | 0.06 | -0.13 |
| C#Cc1cccc(Nc2ncnc3cc4c(cc23)OCCOCCOCCO4)c1 [Icotinib] | -0.52 | 0.8 | 0.96 | 0.01 | 0.16 | 0.74 | 2.84 | 2.19 | 0.45 | 0.36 |
| NC1(Cc2ccc(Cl)cc2)CCN(c2ncnc3[nH]ccc23)CC1 | 0.45 | 0.58 | -0.03 | 0.07 | 1.34 | 0.89 | 0.46 | 3.31 | 0.45 | 0.94 |
| CC(C)(O)CNc1ncc(-c2ccnc(Nc3ccncc3)n2)c(CC2CC2)n1 [VPS34 inhibitor 1 (Compound 19, PIK-III analogue)] | 0.51 | 1.04 | 5.05 | 0.63 | 2.25 | 0.87 | 0.48 | 1.46 | 0.29 | 4.06 |
| COC(=O)c1ccc2c(c1)NC(=O)/C2=C(\Nc1ccc(N(C)C(=O)CN2CCN(C)CC2)cc1)c1ccccc1 [Nintedanib (BIBF 1120)] | 2.25 | -0.82 | 0.18 | -0.11 | 1.18 | 0.47 | 1.74 | 1.19 | 0.18 | 1.07 |
